Screens: PubChem BioAssay, National Center for Advancing Translational Sciences (NCATS)
In the library only some 2.7% were active in any assay of this set; here they are far more common.
GLP-1R agonist = qHTS of GLP-1 Receptor Agonists; Glucagon-like peptide 1 receptor (Homo sapiens), P43220; HEK293 GLP-1R CRE-luciferase, luminescence, 4-6 h; cells express a hypersensitive GLP-1R form; Potency, µM (doses to about 45.6 µM), without a hit: at the highest dose activation, actives largely listed as activators; actives 0.007% (n = 380,000); AID 624172, 2012; further: % of control where 0% means no effect
Target sequence (P43220 whole entry, looked up): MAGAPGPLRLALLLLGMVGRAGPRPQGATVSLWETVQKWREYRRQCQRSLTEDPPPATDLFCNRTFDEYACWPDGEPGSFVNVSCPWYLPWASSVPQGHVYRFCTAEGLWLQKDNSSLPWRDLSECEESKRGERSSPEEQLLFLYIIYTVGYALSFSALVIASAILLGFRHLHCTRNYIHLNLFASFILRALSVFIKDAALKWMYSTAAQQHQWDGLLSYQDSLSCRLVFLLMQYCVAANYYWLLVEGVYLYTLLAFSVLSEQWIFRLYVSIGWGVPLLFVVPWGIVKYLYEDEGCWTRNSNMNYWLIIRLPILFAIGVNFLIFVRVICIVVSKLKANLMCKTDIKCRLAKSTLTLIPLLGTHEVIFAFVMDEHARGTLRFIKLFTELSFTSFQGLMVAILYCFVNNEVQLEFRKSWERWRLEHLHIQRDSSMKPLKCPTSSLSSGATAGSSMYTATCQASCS
IDH1 R132H inh = qHTS for Inhibitors of mutant isocitrate dehydrogenase 1 (IDH1): qHTS. Isocitrate dehydrogenase [NADP] cytoplasmic (Homo sapiens), O75874. IDH1-R132H enzyme, NADPH consumption, diaphorase/resazurin fluorescence. Potency, µM (doses to about 76.6 µM), for inactives: at the top dose activity change, negative = inhibition, usual class: inhibitors. actives 0.093% (n = 390,000); further: on the % scale 0 is the no-effect control and ±100 the full control effect; nearly all actives have a fitted effect of over 65% in size
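IDH1-R132H (0.5 ug/mL) preincubated 30 min with compound, then NADPH (0.016 mM) and alpha-KG (2 mM) added; 80 min at RT, pH 7.5. Remaining NADPH coupled via diaphorase/resazurin to fluorescence (540/590 nm); concentration-response curves normalized to no-enzyme control.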
TrxR1 inh = qHTS Assay for Inhibitors of Mammalian Selenoprotein Thioredoxin Reductase 1 (TrxR1): qHTS | actives 1% (n = 390,000) | Thioredoxin reductase 1, cytoplasmic (Rattus norvegicus), O89049 | recombinant rTrxR1, NADPH fluorescence consumption, selenite substrate | Potency, µM (titrated, usually from 114 µM), for the others: top-dose activity change, negative = inhibition, most hits filed as inhibitors; further: on the % scale 0 is the no-effect control and ±100 the full control effect; nearly all actives have a fitted effect of over 65% in size
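Rat TrxR1 (90 nM in the dispensed reagent) was pre-reduced with 400 uM NADPH for 5 min at room temperature, then incubated with compound for 15 min. After 400 uM selenite was added, NADPH fluorescence (Ex 340/Em 450 nm) was followed for 8 min.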
HEK293 tox = qHTS of GLP-1 Receptor Inverse Agonists: Cytotox Screen. actives 0.13% (n = 410,000). Potency, µM (series often up to 38.3 µM), inactives show at the highest dose activity change, negative = inhibition, hits mostly inhibitors. HEK293 cAMP-luciferase reporter cells, luminescence, 24 h;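 further: loss of luciferase light is scored as toxicity; on the % scale 0 is the no-effect control and ±100 the full control effect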
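1536-well qHTS counterscreen of the MLSMR; 200 cells/uL, 12 h pre-incubation, 23 nL cpd, 24 h at 37 deg C 5% CO2, luciferase detection reagent, 12 min RT, luminescence. Inhibition = undesired.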
TrxR1 substrate = qHTS Assay for Substrates of Mammalian Selenoprotein Thioredoxin Reductase 1 (TrxR1): qHTS; Thioredoxin reductase 1, cytoplasmic (Rattus norvegicus), O89049; purified TrxR1 substrate turnover, NADPH consumption readout; Potency, µM (titrated, usually from 114 µM), inactives show top-dose activity change, negative = substrate turnover; actives 0.01% (n = 390,000); AID 588456, 2011; further: on the % scale 0 is the no-effect control and ±100 the full control effect; nearly all actives have a fitted effect of over 50% in size
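Rat TrxR1, dispensed at 90 nM, was prereduced with 400 uM NADPH (final) for 5 min at ~22 deg C, then incubated with compound 15 min before 400 uM selenite. A first-read NADPH fluorescence drop versus no-compound background flagged substrates.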
GLP-1R inv ag = qHTS of GLP-1 Receptor Inverse Agonists (Inhibition Mode). HEK293 GLP-1R CRE-luciferase, luminescence, 24 h; GLP-1R form is constitutively active. Potency, µM (highest dose often 38.3 µM), for inactives: top-dose activity change, negative = inhibition, usual class: inhibitors. actives 1.6% (n = 410,000); further: on the % scale 0 is the no-effect control and ±100 the full control effect; nearly all actives have a fitted effect of over 55% in size
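Assay principle: reduced luminescence from a cAMP-responsive reporter in HEK293 cells co-expressing a constitutively active GLP-1R. Conditions: 24 hr compound incubation, 37 deg C, 5% CO2.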
An asterisk follows results filed as active; [ ] = another dose, or the depositor's remark. The call rests on the fitted dose curve; in most records, active means well fitted curve in the direction sought with a large enough effect; inconclusive means small, poorly fitted or top-dose-only effect, or another doubt; inactive means no such curve, though single readings can be large; an effect the other way counts as inactive or inconclusive. Potency means the concentration at half of the fitted maximal effect.

C[C@H]1COC2=C1C(=O)C(=O)c1c2ccc2c1CCCC2(C)C was read as GLP-1R agonist -5%, IDH1 R132H inh inconclusive, TrxR1 inh 28µM*, HEK293 tox -18%, TrxR1 substrate -7% and GLP-1R inv ag inconclusive.
`Cc1cccc(N2C(=O)NC(=O)/C(=C/c3ccc([N+](=O)[O-])o3)C2=O)c1` gave GLP-1R agonist -21%, IDH1 R132H inh -1%, TrxR1 inh 13µM*, HEK293 tox -8%, TrxR1 substrate -3% and GLP-1R inv ag 24%.
For CCOC(=O)c1[nH]c2ccc(OC)cc2c1NC(=S)N1CCN(c2ccccc2OC)CC1 the results were GLP-1R agonist 1%, IDH1 R132H inh 1%, TrxR1 inh -1%, HEK293 tox inconclusive, TrxR1 substrate -3% and GLP-1R inv ag inconclusive.
For CN(C)C(=O)Oc1ccc(Cl)c2ccccc12 the results were GLP-1R agonist -1%, IDH1 R132H inh 7%, TrxR1 inh 12%[57.1 µM], HEK293 tox -12%, TrxR1 substrate 7%[57.1 µM] and GLP-1R inv ag -25%.
`Oc1cc2c(cc1O)[C@H]1c3ccc(O)c(O)c3OC[C@@]1(O)C2` gave GLP-1R agonist 3%, IDH1 R132H inh 2%, TrxR1 inh 10µM*, HEK293 tox inconclusive, TrxR1 substrate 3% and GLP-1R inv ag -20%.
For O=C(COc1ccc(Br)cc1)N1CCN(Cc2c[nH]c3ccccc23)CC1 the results were GLP-1R agonist 8%, IDH1 R132H inh 3%, TrxR1 inh -10%, HEK293 tox -26%, TrxR1 substrate -5% and GLP-1R inv ag inconclusive.
COc1ccc(N2C(=O)/C(=C/c3ccc(C)o3)C(=O)NC2=S)cc1 was read as GLP-1R agonist -1%, IDH1 R132H inh -14%, TrxR1 inh 20µM*, HEK293 tox 5%, TrxR1 substrate -16% and GLP-1R inv ag 14%.
For Cc1c(C=C2C(=O)NC(=O)NC2=O)c(=O)n(-c2ccccc2)n1C the results were GLP-1R agonist -1%, IDH1 R132H inh -5%, TrxR1 inh -2%[57.1 µM], HEK293 tox -1%, TrxR1 substrate 5%[57.1 µM] and GLP-1R inv ag 0%.
O=C(Nc1ccc(F)cc1)NC1CCN(Cc2ccccc2)CC1 was read as GLP-1R agonist -1%, IDH1 R132H inh 7%, TrxR1 inh 23%, HEK293 tox -26%, TrxR1 substrate 6% and GLP-1R inv ag inconclusive.
Screening Cc1ccc(N2C(=O)NC(=O)/C(=C\C=C\c3ccco3)C2=O)cc1C returned GLP-1R agonist -23%, IDH1 R132H inh -5%, TrxR1 inh 50µM*, HEK293 tox inconclusive, TrxR1 substrate -2% and GLP-1R inv ag inconclusive.
For C[C@H]1[C@@H]2Cc3ccc(O)cc3[C@]1(C)CCN2C the results were GLP-1R agonist 0%[231 µM].
`CN1C(=O)C(=Cc2ccc(Sc3ccccc3)o2)C(=O)N(C)C1=S` gave GLP-1R agonist 1%, IDH1 R132H inh -10%, TrxR1 inh 20µM*, HEK293 tox 0%, TrxR1 substrate -3% and GLP-1R inv ag -4%.
